# Assay results taken from ChEMBL document CHEMBL1157539, “Thousands of chemical starting points for antimalarial lead identification” (Nature, 2010).
# How the values were obtained:
# Format in all cases: functional
# Plasmodium falciparum [1] = assay: GSK_TCMDC: Inhibition of Plasmodium falciparum 3D7 in whole red blood cells, using parasite LDH activity as an index of growth. Test compounds present at 2uM
# Plasmodium falciparum [2] = assay: GSK_TCMDC: Inhibition of Plasmodium falciparum Dd2 in whole red blood cells, using parasite LDH activity as an index of growth. Test compounds present at 2uM
# HepG2 = assay: GSK_TCMDC: Percent inhibition of human HepG2 cell line. Test compounds present at 10uM.
Compound,Inhibition (Plasmodium falciparum [1]) [%],Inhibition (Plasmodium falciparum [2]) [%],Inhibition (HepG2) [%]
CCc1c[nH]c2c(N3CCCC3=O)cc(C(=O)N[C@@H](Cc3ccccc3)[C@H](O)CNC(C)(C)c3cccc(OC)c3)cc12,93,98,0
CCOC(=O)c1ccc(NC(=O)Nc2ccc(-c3ccc(-c4nc5ccccc5[nH]4)cc3)cc2)cc1,100,100,49
CCCC(C)NC[C@@H](O)[C@H](Cc1ccccc1)NC(=O)c1cc(C2CCCC2)cc(N2CCCCS2(=O)=O)c1.Cl (some centres not stated),98,99,8
Cc1ccc(C(=O)N2CCN(Cc3nccs3)CC2)cc1,86,0,0
COc1cc2nc(N3CCC(CCCC4CCNCC4)CC3)nc(NCc3ccccn3)c2cc1OC.O=C(O)C(F)(F)F,100,6,2
CN1CCCN(Cc2ccc(-c3ccc(NC(=O)c4ccc(C#N)cc4)cc3)cc2)CC1.O=C(O)C(F)(F)F,91,28,30
CCNc1cc(C(=O)N[C@@H](Cc2ccccc2)[C@H](O)CN[C@@H]2CCc3ccccc32)cc(N2CCCCS2(=O)=O)c1,98,97,0
Cc1cc(OCCCN2CCC(NS(=O)(=O)c3cccc(Br)c3)C2)c2ccccc2n1 (configuration not stated),86,40,13
FC(F)(F)c1ccc2[nH]c(-c3ccc(-c4cccc(CN5CCN(c6ccncc6)CC5)c4)cc3)nc2c1.O=C(O)C(F)(F)F,100,99,82
